Laboratory results reported in PubChem BioAssay (NCI).
Compounds without any hit were thinned out: in the full panel of roughly 83,000, 20% have a hit.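 A percent growth of 40 corresponds to 60% growth inhibition; 0 means no net growth; -100 means all cells died. Active threshold: below 10.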 Calls of active or inactive are those of the source.

Columns and labels:
Test in all cases: NCI-60 one-dose screen, 48 h (100 = growth as untreated, 0 = no growth, -100 = all killed)
Settings in all cases: 10 µM unless noted
[1] = tested on: NCI-H23 lung
[2] = tested on: NCI-H226 lung
[3] = tested on: NCI-H322M lung
[4] = tested on: HOP-62 NSCLC
[5] = tested on: NCI-H460 lung
[6] = tested on: HOP-92 NSCLC
[7] = tested on: NCI-H522 lung
[8] = tested on: A549/ATCC NSCLC
[9] = tested on: 786-0 renal
[10] = tested on: COLO 205 colon
[11] = tested on: DU-145 prostate
[12] = tested on: K-562 leukemia
[13] = tested on: MALME-3M melanoma
[14] = tested on: MDA-MB-231 breast
[15] = tested on: RXF 393 renal
[16] = tested on: SF-268 CNS
[17] = tested on: SF-295 CNS
[18] = tested on: SF-539 CNS
[19] = tested on: UACC-257 melanoma
[20] = tested on: M14 melanoma

Measured: growth

O=C(/C=C/c1ccc(Cl)cc1)c1ccc(NC(=O)N2CCN(c3cc4c(cc3F)c(=O)c(C(=O)O)cn4C3CC3)CC2)cc1
inactive: [1] 87.4% | [2] 89.4% | [3] 103% | [4] 106% | [5] 87.8% | [6] 92.9% | [7] 66.9% | [8] 95.8% | [9] 86.5% | [10] 115% | [11] 98.5% | [12] 65% | [13] 103% | [14] 93% | [15] 97.9% | [16] 89.3% | [17] 108% | [18] 81.7% | [19] 105% | [20] 104%

CC(C)(C)CC(C)(C)n1nnnc1C(NC12CC3CC(CC(C3)C1)C2)c1ccccc1 (stereo not given)
inactive: [1] 90.8% | [2] 84.2% | [3] 105% | [4] 101% | [5] 94.5% | [6] 87% | [7] 74% | [8] 80.7% | [9] 86.3% | [10] 122% | [11] 96.5% | [12] 73.1% | [13] 99.2% | [14] 81.4% | [15] 85.9% | [16] 83.3% | [17] 75.9% | [18] 95.7% | [19] 89.1% | [20] 82.8%

CC(Oc1ccc(C(=O)O)cc1C(F)(F)F)c1ccc(Oc2ccccc2)cn1 (stereo not given)
inactive: [1] 98.6% | [2] 97.6% | [3] 99.5% | [4] 99.1% | [5] 104% | [6] 97.8% | [7] 88.2% | [8] 99.9% | [9] 99.4% | [10] 130% | [11] 111% | [12] 82.8% | [13] 101% | [14] 101% | [15] 95.8% | [16] 94.6% | [17] 100% | [18] 95.9% | [19] 97.7% | [20] 103%

CCOC(=O)Oc1c(OC)cc(C(=O)c2ccc(OC)c(O)c2OC)cc1OC
active: [5] 8.66% | [15] -10.1% | [18] -15.7% | [20] -9.21%
inactive: [1] 37.8% | [2] 54.9% | [3] 46.1% | [4] 24% | [6] 48.3% | [7] 24% | [8] 25.7% | [9] 21.2% | [10] 89.6% | [11] 13.8% | [12] 10.8% | [13] 49.1% | [14] 30.8% | [16] 48.7% | [17] 22.6% | [19] 47.3%

C=C1C(=O)O[C@H]2[C@H]1CC/C(COC(=O)NCC(C)c1ccc(CC(C)C)cc1)=C\CC[C@@]1(C)O[C@@H]21 (stereo not given in full)
active: [6] -33.3% | [7] -64.1% | [9] -87.7% | [10] -50.3% | [12] -18.2% | [13] -62.7% | [14] -62.8% | [15] -73.7% | [16] -17.1% | [18] -77% | [20] -29.8%
inactive: [1] 30.7% | [2] 61.4% | [3] 87% | [4] 82.2% | [5] 19.7% | [8] 73% | [11] 16.4% | [17] 83.4% | [19] 56.1%

CCOc1ccc(/C=N/Nc2cc(C)nc3ccc(Br)cc23)cc1
inactive: [1] 82.2% | [2] 92.7% | [3] 93.5% | [4] 96.5% | [5] 87.2% | [6] 57.5% | [7] 97.7% | [8] 82% | [9] 96.1% | [10] 96.2% | [11] 94.2% | [12] 20.2% | [13] 102% | [14] 68.5% | [15] 85.8% | [16] 99.7% | [17] 82.7% | [18] 102% | [19] 96% | [20] 94%

Cc1cc2nc3c4ccc(Br)cc4n(CCN(C)C)c3nc2cc1C
active: [2] 1.57% | [5] 2.47% | [7] -1.24% | [8] 5.41% | [10] -8% | [11] 3.18% | [12] 4.08% | [13] 0.769%
inactive: [1] 14.8% | [3] 18.9% | [4] 16% | [6] 34.8% | [9] 23.2% | [14] 15.2% | [15] 16.4% | [16] 31% | [17] 14.8% | [18] 17.2% | [19] 18% | [20] 14.8%

O=S(=O)(Nc1ccc(-n2cnc3cc(-c4ccc(O)cc4)ccc32)cc1)c1ccccc1
inactive: [1] 99.8% | [2] 92.1% | [3] 93% | [4] 102% | [5] 95.1% | [6] 130% | [7] 50.8% | [8] 77.2% | [9] 101% | [10] 136% | [11] 105% | [12] 65.4% | [13] 100% | [14] 85.1% | [15] 103% | [16] 78.4% | [17] 87.9% | [18] 67.3% | [19] 106% | [20] 85.1%

CCN(CC)CC[n+]1cc2cc(OC)c(OC)cc2c2ccc3cc4c(cc3c21)OCO4
inactive: [2] 29.7% | [6] 14.7% | [10] 13.9% | [19] 18%
active: [1] 3.47% | [3] -15.9% | [4] -4.95% | [5] -65.7% | [7] -19.1% | [8] -41.2% | [9] 3.36% | [11] 1.33% | [12] 2.65% | [13] -2.49% | [14] -19.5% | [15] -39.1% | [16] -16% | [17] -2.66% | [18] -14.7% | [20] -54.2%

COc1cc(/C=N/NC(=O)c2cnn3c2NC(c2ccccc2)C3)ccc1Oc1ccccc1 (stereo not given)
inactive: [1] 43.8% | [2] 54.1% | [3] 30.8% | [4] 22.3% | [6] 26.1% | [7] 13.8% | [8] 25.5% | [9] 25.5% | [10] 24.9% | [11] 30.2% | [12] 16.8% | [13] 27.4% | [14] 44.3% | [15] 29.3% | [16] 45.2% | [19] 41.6% | [20] 18.2%
active: [5] 7.15% | [17] 0.968% | [18] 9.71%

O=[N+]([O-])CC(c1ccccc1F)c1c[nH]c2ccccc12 (stereo not given)
inactive: [1] 82.5% | [2] 81.9% | [3] 96% | [4] 69% | [5] 94.8% | [6] 80.9% | [7] 23.2% | [8] 70% | [9] 87.7% | [10] 80.4% | [11] 97.2% | [12] 17.9% | [13] 66.9% | [14] 56.5% | [15] 80% | [16] 80.4% | [17] 67.9% | [18] 76.3% | [19] 87.1% | [20] 52.3%

COc1ccc(C(=O)c2cc(C)c(OC)c(C)c2)c(OC)c1NC(C)=O
inactive: [1] 29.5% | [2] 17.4% | [3] 42.7% | [4] 20.3% | [7] 13.4% | [8] 18.1% | [9] 13.7% | [12] 15.5% | [13] 58.5% | [14] 20.9% | [15] 10.8% | [16] 37.9% | [17] 13% | [19] 66.1%
active: [5] 3.32% | [6] 6.76% | [10] -5.99% | [11] 4.21% | [18] -13.7% | [20] -8.33%

COc1cc(/C=N/O)nc(-c2ccccn2)c1
active: [5] 5.13% | [7] 7.77% | [13] 6.48% | [16] 6.74% | [18] 4.89% | [19] 5.15% | [20] 6.86%
inactive: [1] 19.9% | [2] 11.7% | [3] 23.9% | [4] 23.9% | [6] 54.4% | [8] 14.8% | [9] 17.5% | [10] 10.7% | [11] 24.7% | [12] 11.6% | [14] 26.5% | [15] 21.2% | [17] 14.8%

NC(=NCCCOc1ccc(F)cc1)Nc1ccc(I)cc1
inactive: [1] 65.5% | [2] 93.7% | [3] 88% | [4] 80.4% | [5] 81.8% | [6] 69.8% | [7] 56.9% | [8] 70.4% | [9] 72.9% | [11] 63.1% | [12] 27.3% | [13] 74.6% | [14] 51.9% | [15] 94% | [16] 67.7% | [17] 80.8% | [18] 78.8% | [19] 55.8% | [20] 59.6%
active: [10] -66.8%

CCCCCN1C=C/C(=C\C(=O)N(C)c2ccccc2Br)c2ccccc21
inactive: [1] 77.8% | [2] 89.8% | [3] 108% | [4] 95.3% | [5] 101% | [6] 94.7% | [7] 78.2% | [8] 90.9% | [9] 94.1% | [10] 105% | [11] 109% | [12] 74.6% | [13] 91% | [14] 97.6% | [15] 101% | [16] 96.4% | [17] 95.1% | [18] 99.6% | [19] 93% | [20] 104%
